Laboratory results: ChEMBL document CHEMBL4513216, “Probing the Open Global Health Chemical Diversity Library for Multistage-Active Starting Points for Next-Generation Antimalarials” (ACS Infect Dis, 2020)
Screen size: about 69,000 compounds; about 8,600 (12%) showed an effect of 50% or more. The sample holds strong results, similar compounds and a random draw of the others, so the mix is not that of the screen.

What follows are compounds tested on Plasmodium berghei (assay: Screen against P. berghei liver stage (PbLuc), transformed with Luciferase, at 10uM). Settings: tested at 10 uM.
Format: functional, HepG2
CCN(c1ccsc1C(=O)N1CCSCC1)S(=O)(=O)c1ccccc1 gave an INHIBITION of -27.5%. CCn1c(CC2CCN(S(=O)(=O)c3cccc(C)c3)CC2)nn(C)c1=O showed an INHIBITION of 37.4%. With O=S(=O)(NCc1ccccc1)N1CCN(c2ncccn2)CC1 the INHIBITION was 31%. O=C(O)CC(CC(=O)NCc1ccsc1)c1cccs1 (configuration not stated) showed an INHIBITION of -24%. CCOc1ccc(Cl)c(C(=O)N2CCCSCC2)n1 gave an INHIBITION of 18.2%. Compound Cc1cc(C)n(-c2ccc(CNCc3cccc(C#N)c3)cn2)n1 has an INHIBITION of -12.63%. CCN1CC2(CNCCN(C(=O)Nc3ccccc3)C2)CC1=O (configuration not stated) showed an INHIBITION of -80%. CC(C)c1nccn1-c1cncc(C2CCCN(C3CCCC3)C2)n1 (configuration not stated) gave an INHIBITION of 41.2%. Oc1cc(CN2CCC(O)(Cn3ccnc3)CC2)nc2ccc(F)cc12 was tested, and the INHIBITION was 62.8%. Cn1ccc(CN2CCCC23CCN(Cc2ccccc2F)CC3)n1 showed an INHIBITION of 53%. With Cn1cc(-c2cnc(N3CCOCC3)nc2)cc1C(=O)NCCO the INHIBITION was 35.8%. CN(Cc1nnnn1C1CC1)CC1COc2ccccc2O1 (configuration not stated) was tested, and the INHIBITION was 17.5%. CCN1CCN(C(=O)C2CCOC2)c2ccccc21 (configuration not stated) was tested, and the INHIBITION was 48.3%. Work on CN(CCCc1ccccc1)C(=O)CCc1nc(-c2nnc[nH]2)no1 yielded an INHIBITION of 22%. Cn1c(Cn2ccnc2)nnc1C1CCN(C(=O)c2ccoc2)CC1 showed an INHIBITION of -62.8%. Work on CCOC(=O)C1(NCC(=O)Nc2cc(C)ccc2OC)CCCC1 yielded an INHIBITION of -35%. Work on CCCc1nnsc1C(=O)NCC(O)c1cccs1 (configuration not stated) yielded an INHIBITION of 19.9%. With CC(C)CNC(=O)c1ccc2c(c1)nc1n2CCN(Cc2ccco2)C1 the INHIBITION was 18.4%. CN(Cc1nccn1C)C1CCCN(Cc2noc(C3CC3)n2)C1 (configuration not stated) showed an INHIBITION of -25.8%. Work on CC(C)=CCN1C(=O)[C@@H]2CC[C@H]1CN(c1ncccc1C(N)=O)C2 yielded an INHIBITION of 49.7%. COC(=O)CNC(=O)c1sc(-c2ccc(Cl)s2)nc1C showed an INHIBITION of -58%. Compound CCOc1ccc(-c2nc(CN(C)Cc3c(C)noc3C)cs2)cc1 has an INHIBITION of 88.5%. With CCN(C(=O)Cc1ccc(NCc2ncc[nH]2)cc1)c1ccccc1 the INHIBITION was 22.2%. For CCN(CC)c1ccc2ccc(C(=O)N(CCOC)CCOC)cn12, the INHIBITION was 46.7%. Compound Cc1cc(C)nc(NCCCC(=O)NCCn2ccc3ccccc32)n1 has an INHIBITION of 28.5%. c1cnc(NCc2cncc3c2CCN(Cc2ccsc2)C3)nc1 was tested, and the INHIBITION was 60.2%. With COc1cc(C(=O)N2CCC(O)(CN3CCOCC3)C(C)(C)C2)ccn1 (configuration not stated) the INHIBITION was 7.93%. Cc1ccccc1CC1(CO)CCCN(c2ncccc2C#N)C1 (configuration not stated) gave an INHIBITION of 56.8%. Work on O=C(CCn1c(C(F)F)cc2cccnc21)NC1CCCCC1 yielded an INHIBITION of 14.7%. FC(F)(F)c1nc(NC2CCCCC2)c2ccccc2n1 was tested, and the INHIBITION was 88.4%. CC1CN(c2ccc(NC(=O)Cn3cccn3)cc2)CCO1 (configuration not stated) was tested, and the INHIBITION was 16.5%. CCN1CC[C@]2(CN(Cc3nccs3)C[C@H]2c2ccccc2)C1=O gave an INHIBITION of 13.7%. COC1CN(CCO)S(=O)(=O)c2ccccc21 (configuration not stated) was tested, and the INHIBITION was 35.1%. In the case of Cc1ccc(CN2C(=O)CCC23CCC(NC2CCOC2)CC3)cc1 (configuration not stated), the INHIBITION is reported as 35.8%. Compound Clc1cccc(-c2noc(CCN3CCN(c4ccncc4)CC3)n2)c1 has an INHIBITION of 61.8%. CCn1ncc2c1C(COC)N(C(=O)c1cccs1)CC2 (configuration not stated) gave an INHIBITION of 51.2%. With Cc1ccc(C(=O)NCc2ccccc2S(=O)(=O)N(C)CCO)cc1F the INHIBITION was -27.8%. For O=S(=O)(Cc1ccccc1F)N1CCCC1c1nnc2n1CCCCC2 (configuration not stated), the INHIBITION was 20.1%. Compound CSc1cccc(CN(C)C(=O)CN2CCN(c3ncccn3)CC2)c1 has an INHIBITION of 10.6%. Work on COc1ccc(-n2nc(C)c(C(C)=O)c2C)cc1C(N)=O yielded an INHIBITION of -17.5%. Compound Cc1cnc(NC(=O)N2CCCC2)s1 has an INHIBITION of -1.58%. CC(CNC(=O)Nc1ccc(F)cc1Br)N1CCOCC1 (configuration not stated) gave an INHIBITION of 46.6%. Work on CC(C)NC(=O)NC[C@H]1OC[C@@H](NCc2ccncc2)[C@@H]1O yielded an INHIBITION of -48.1%. Compound O=C(O)c1cccc(CN2CCCC(c3ccn[nH]3)C2)c1 (configuration not stated) has an INHIBITION of 21.45%. CSc1ncccc1C(=O)N1C[C@@H]2CC[C@H]1CN(CC(=O)N(C)C)C2 showed an INHIBITION of 22.8%. CC(=O)N1CCC(NC(=O)CN2CCCc3c(C)ccc(F)c32)CC1 gave an INHIBITION of -7.13%. Compound COC(=O)CC(NC(=O)c1ccc(OC)cc1OC)c1cccs1 (configuration not stated) has an INHIBITION of 7.08%. Compound O=C(c1ccc(O)nc1)N1Cc2ccccc2OC2(CCOCC2)C1 has an INHIBITION of 25.6%. With CN(C)C(=O)c1cccc(C[S+]([O-])CC(=O)NC2CCCC2)c1 (configuration not stated) the INHIBITION was 54.4%. Compound CS(=O)(=O)NCC1CCCN(C(=O)c2ccc(Cl)o2)C1 (configuration not stated) has an INHIBITION of 15%. CN1CCCCC12CCN(c1nncs1)CC2 showed an INHIBITION of -0.804%. For CN(C)c1ccc(C(=O)NCc2cccnc2-n2cncn2)cc1F, the INHIBITION was 52.6%. With Cc1nnc(NC(=O)CN2CCc3nn(C(C)C)c(=O)cc3C2)s1 the INHIBITION was -18%. O=C(c1cnc(-c2noc3cc(N4CCCC4)ccc23)s1)N1CCCC1 was tested, and the INHIBITION was 8.31%. Cc1ccsc1C(O)CNS(=O)(=O)Cc1ccc(F)cc1 (configuration not stated) showed an INHIBITION of 9.96%. In the case of O=C(Cc1csc(-c2ccsc2)n1)N1CCN(c2cnccn2)CC1, the INHIBITION is reported as -40.2%. CC(C)C(=O)N1CCc2c(CN(C)Cc3ccco3)cncc2C1 gave an INHIBITION of -11.2%. For CN(C)C(=O)CN1CCCC(Cc2ccc(N3CCCC3)nn2)C1 (configuration not stated), the INHIBITION was 42.4%. For CC(NCCn1cccn1)c1ccccc1F (configuration not stated), the INHIBITION was 27.9%. For CO[C@H]1CN(Cc2ccccc2F)C[C@@]12CCCO2, the INHIBITION was 5.56%. CN(C)C(=O)N1CCC2(CC1)CN(Cc1ccccn1)C(=O)CO2 showed an INHIBITION of 30.4%. Cn1[nH]c(C2CCC2)c(-c2ccc3c(c2)OCO3)c1=N gave an INHIBITION of 64.7%. COCCCN1CCC(C(=O)c2cc(F)ccc2F)CC1 gave an INHIBITION of 56.4%. c1ccc(-c2nnc(CNC3CCCN(c4cccnn4)C3)o2)cc1 (configuration not stated) was tested, and the INHIBITION was -43.25%. Compound COc1ccc(C)cc1CNC(=O)C1=NN(c2ccccc2)C(=O)CN1 has an INHIBITION of -174%. With CCc1noc(C2CCCCN2C(=O)c2cc(C)n(C)n2)n1 (configuration not stated) the INHIBITION was 52.4%. In the case of O=C(NCc1cccnc1)N1CCc2ncnc(C3CC3)c2CC1, the INHIBITION is reported as -14.3%. Compound COc1ccc2c(c1)CCCN2Cc1nc(C)c(C)o1 has an INHIBITION of 19.8%. CCc1csc(C2CCCN(C(=O)COc3cc(C)on3)C2)n1 (configuration not stated) was tested, and the INHIBITION was 46.2%. Work on COc1cc2c(cc1CN1CCc3sccc3C1C)OCO2 (configuration not stated) yielded an INHIBITION of 26.7%. Cc1ccc(OCCn2cnc3oc(C)c(C(=O)O)c3c2=O)cc1 showed an INHIBITION of -1.04%. Work on Cc1nc(CN2CCC(C(=O)O)(n3ccc(-c4ccco4)n3)CC2)co1 yielded an INHIBITION of 5.14%. In the case of Cc1noc([C@@H]2C[C@@H]3CCN(CC4CCOCC4)C[C@H]3O2)n1, the INHIBITION is reported as -23.4%. Work on O=C(c1ccc(F)cc1)N1C[C@@H]2COC[C@]2(COc2cccnc2)C1 yielded an INHIBITION of 55.7%. With N#Cc1cccc(C(=O)N2CCCC(O)(CO)CC2)c1 (configuration not stated) the INHIBITION was 66.9%. With Cc1ccc(C(=O)N(C)Cc2cc(C)on2)cn1 the INHIBITION was 21.5%. In the case of O=C(NCc1ccon1)Nc1cc(F)ccc1N1CCCCC1, the INHIBITION is reported as 28.8%. CS(=O)(=O)N1CC2(CCCN(CC3CC3)C2)Cc2ccccc21 (configuration not stated) was tested, and the INHIBITION was 54.9%. Work on CC(CNC(=O)c1cnccn1)Oc1cccc(Br)c1 (configuration not stated) yielded an INHIBITION of 10%. Compound O=C(NC1CCCC1)NC1CCc2[nH]c(=O)ccc2C1 (configuration not stated) has an INHIBITION of 34.9%. Work on c1ccc(CCCN2CCN(CCn3cncn3)CC2)cc1 yielded an INHIBITION of 15.1%. Cc1cc(=O)n2nc(-c3cccs3)nc2n1CC(=O)NC(C)C was tested, and the INHIBITION was 67.3%. For CCN1CCCC2(CCN(Cc3nnc(C4CC4)o3)C2)C1=O (configuration not stated), the INHIBITION was -9.18%. In the case of COCc1noc(CN2CCC3(CC2)[C@H](O)C[C@@H]3OC)n1, the INHIBITION is reported as 15.8%. CCNC(=O)Cc1n[nH]c(-c2cncc(Br)c2)n1 showed an INHIBITION of 39.3%. Cc1ccnc(C(NC(=O)c2sc(C)nc2C)C2CC2)n1 (configuration not stated) was tested, and the INHIBITION was 63.5%. Work on CC(C(=O)NCc1ccnc(N2CCCCCC2)c1)n1cccn1 (configuration not stated) yielded an INHIBITION of -39.6%. In the case of Cn1cc(C(=O)N[C@@H]2CN(CC3CCOCC3)[C@@H]3CCCO[C@@H]32)cn1, the INHIBITION is reported as -14.4%. For CC(=O)c1ccc(-n2c(C)cn(CCC(=O)NC(N)=O)c2=O)cc1, the INHIBITION was 12.7%. For CCOc1ccnc(N2CCN(C(=O)c3ccoc3)CC2)n1, the INHIBITION was 23.7%. Compound Cc1nc(N(C)C)nc(NCCc2c[nH]cn2)c1C has an INHIBITION of -38%. Cc1cc(=O)n(CCNS(=O)(=O)c2cccc(C(F)(F)F)c2)cn1 was tested, and the INHIBITION was 68.5%. Work on Cc1nn(C)c(N(C)C)c1CNCc1cccc(Cn2ccnc2)c1 yielded an INHIBITION of -31.5%. Compound CNC(=O)NCC(CO)Cc1cccc(OC(F)(F)F)c1 (configuration not stated) has an INHIBITION of -10.3%. Compound COc1ccc(C(=O)N2CC[C@](C)(O)[C@H](C)C2)cc1N1CCOCC1 has an INHIBITION of 54.4%. In the case of CN(CC1CC1)c1ccc2ccc(C(=O)NC3CCCCC3)cn12, the INHIBITION is reported as 0.112%. Compound CC(C)CCc1nc(CNCC2CN(C)CCO2)cs1 (configuration not stated) has an INHIBITION of -21.9%. With Cn1ccnc1CN1CCN(Cc2noc(-c3ccccc3)n2)CC1 the INHIBITION was 24.4%. O=c1n(CCNCc2ccc3ccccc3c2)nc2ccccn12 gave an INHIBITION of -23.4%. O=C(N1CCOCC1)N1C[C@H]2CN(Cc3nccs3)C[C@H]2C1 was tested, and the INHIBITION was 34.6%. Compound CNC(=O)[C@@H]1C[C@@H](NC(=O)c2cn(C)nc2C)CN1Cc1sccc1C has an INHIBITION of 25.8%. CC(CCc1ccccc1)NC(=O)CN1CCOCC1 (configuration not stated) gave an INHIBITION of 20.8%. Compound O=C([C@@H]1C[C@@H]2CCN(C3CCOCC3)C[C@H]2O1)N1CCOCC1 has an INHIBITION of -28%. Compound CNC(=O)NCC1CCC2(CCN(c3ncccn3)CC2)CO1 (configuration not stated) has an INHIBITION of 15.8%. CCn1ncc2c1CCCC2NCc1cc(OC)cc(OC)c1 (configuration not stated) gave an INHIBITION of 37.9%. For CN(CC(=O)NCCc1ccccn1)C(=O)c1cccs1, the INHIBITION was 11%. COc1cccc(-n2cc(-c3ccnc(N[C@H](CO)C(C)C)n3)cn2)c1 showed an INHIBITION of 5.8%.
